An excerpt weighted towards active compounds, which were near 5.8% of everything screened.
KB-V1 MDR tox = kills drug-selected multidrug resistant KB-V1 cells; KB-V1 MDR cells viability, CellTiter-Glo, 72 h; Potency, µM (titrated, usually from 46.1 µM), most hits filed as cytotoxic; actives 3.4% (n = 400,000); further: on the % scale 0 is the no-effect control and ±100 the full control effect; nearly all actives have a fitted effect of over 60% in size
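Compound-treated KB-V1 multidrug-resistant cells, 72 h, 37 degrees C; viability by CellTiter-Glo. Fitted qHTS curves give the values.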
SW480 rerep = inducers of DNA re-replication in SW480 colon cancer cells | SW480 DNA re-replication, Hoechst DNA content imaging, 48 h | Potency, µM (top dose mostly 46.1 µM), for inactives: at the highest dose re-replication activation, most hits filed as activators | actives 1.8% (n = 340,000); further: % of control where 0% means no effect; nearly all actives have a fitted effect of over 55% in size
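Compounds, transferred as 23 nL by pin tool, were incubated with cells for 48 hr; DNA content per nucleus was then quantified by Hoechst staining and fluorescence plate imaging.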
12-LOX inh = ALOX12 (human) lipoxygenase inhibition; P18054; purified 12hLO, xylenol orange hydroperoxide absorbance; Potency, µM (top dose mostly 108 µM), without a hit: at the top dose activity change, negative = inhibition, usual class: inhibitors; actives 1.1% (n = 580,000); AID 1671190; further: on the % scale 0 is the no-effect control and ±100 the full control effect
Target sequence (P18054 whole entry, looked up): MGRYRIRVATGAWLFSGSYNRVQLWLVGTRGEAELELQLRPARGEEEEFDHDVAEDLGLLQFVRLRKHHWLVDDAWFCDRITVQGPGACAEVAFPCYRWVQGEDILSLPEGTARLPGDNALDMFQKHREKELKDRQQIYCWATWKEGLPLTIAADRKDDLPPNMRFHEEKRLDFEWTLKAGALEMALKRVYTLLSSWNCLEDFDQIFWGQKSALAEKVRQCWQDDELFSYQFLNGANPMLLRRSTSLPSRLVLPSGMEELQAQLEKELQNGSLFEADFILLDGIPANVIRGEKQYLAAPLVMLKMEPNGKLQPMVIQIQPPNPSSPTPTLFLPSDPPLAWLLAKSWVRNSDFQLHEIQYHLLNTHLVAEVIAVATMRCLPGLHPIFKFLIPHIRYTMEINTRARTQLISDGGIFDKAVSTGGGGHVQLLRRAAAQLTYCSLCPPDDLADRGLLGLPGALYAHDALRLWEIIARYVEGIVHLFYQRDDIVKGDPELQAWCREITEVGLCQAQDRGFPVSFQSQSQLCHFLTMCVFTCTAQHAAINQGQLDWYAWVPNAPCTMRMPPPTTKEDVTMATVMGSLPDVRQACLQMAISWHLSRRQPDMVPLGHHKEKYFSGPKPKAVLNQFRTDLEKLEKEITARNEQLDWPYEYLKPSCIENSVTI
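Purified human 12hLO (150 nM final) in 25 mM Hepes, 0.01% Triton X-100, pH 7.0 was preincubated 15 min at room temperature with compound. Then 40 uM arachidonic acid was added, 30 min. Hydroperoxide was read by Fe-XO absorbance ratio 573/405 nm.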
PINK1 expr mod = modulators of PINK1 expression. actives 0.2% (n = 410,000). AID 624263. PINK1 immunofluorescence, high-content cytometry, 24 h. Potency, µM (doses to about 76.6 µM), inactives show at the top dose activation (PINK1 increase), most hits filed as activators; active means well fitted activation curve with a large enough effect; inconclusive means small, poorly fitted or top-dose-only effect; cell line not stated here; further: % of control where 0% means no effect; nearly all actives have a fitted effect of over 65% in size
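Decision-based qHTS: stable cells, 24 h exposure to five compound concentrations, CCCP as control. Fixed cells stained for PINK1 plus nuclear, mitochondrial and cell markers, cytometer read.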
KB-3-1 tox = kills parental KB-3-1 adenocarcinoma cells; KB-3-1 viability, CellTiter-Glo ATP luminescence, 72 h; actives 1.4% (n = 400,000); Potency, µM (doses to about 46.1 µM), actives largely listed as cytotoxic; AID 1347075; further: on the % scale 0 is the no-effect control and ±100 the full control effect; nearly all actives have a fitted effect of over 60% in size
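Multi-concentration cytotoxicity screen in KB-3-1 cells grown in DMEM lacking phenol red with 10% FBS. After 72 h at 37 °C with compound, ATP-dependent luminescence was recorded.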
MCF10A rereplic = DNA re-replication induction in MCF 10a cells | actives 2.9% (n = 350,000) | Potency, µM (titrated, usually from 46.1 µM), inactives show top-dose activity, positive = re-replication, actives largely listed as activators | AID 624296 | MCF 10A DNA re-replication, Hoechst nuclear intensity, 48 h; further: % of control where 0% means no effect; nearly all actives have a fitted effect of over 50% in size
Starred values were filed as active, the others as inactive; i = inactive; ? = inconclusive; . = no result shown; ! = repeats disagree; [ ] = another dose, or the depositor's remark. Unless noted, the call rests on the fitted dose curve; in most records, active means well fitted curve in the direction sought with a large enough effect; inconclusive means small, poorly fitted or top-dose-only effect, or another doubt; inactive means no such curve, though single readings can be large; an effect the other way counts as inactive or inconclusive. Potency means the concentration at half of the fitted maximal effect.

SMILES	KB-V1 MDR tox	SW480 rerep	12-LOX inh	PINK1 expr mod	KB-3-1 tox	MCF10A rereplic
COc1ccc2cc(-c3ccccc3)ncc2c1	i	4%	-5%	1%	i	-34%
Cc1cc(C)cc(NC(=S)NCCO)c1	.	.	14µM*	.	.	.
Cc1nc(NC(=O)/C=C/c2ccco2)sc1C	?	8.2µM*	-14%	11%	4.1µM*	?
COc1ccc(NC(=S)N(C)CC2COc3ccccc3O2)cc1 (centres undefined)	?	-20%	78%	1%	i	0.65µM*
COc1ccc(OC)c(S(=O)(=O)N2CCC(c3ncc(C)n3C(C)C)C2)c1 (centres undefined)	.	.	50%	.	.	.
CCC(=O)Nc1ccc(N2CCN(C(=O)c3ccccc3C)CC2)cc1	i	2%	?	9%[38.3 µM]	i	5%
COc1ccc(-c2nc(NCCCN3CCCCC3C)c3ccccc3n2)cc1 (centres undefined)	.	.	1%	.	.	.
C(=N\N=C\c1c[nH]c2ccccc12)/c1c[nH]c2ccccc12	.	.	-6%	.	.	.
Cc1c(N/C(=N/S(=O)(=O)c2ccc(Cl)cc2)c2ccccc2)c(=O)n(-c2ccccc2)n1C	.	-4%	20%	.	.	3%
COc1cc(/C=N/Nc2ccc(C(F)(F)F)cn2)cc(OC)c1O	i	12µM*	?	-1%	?	23%
COc1cccc(C(C)(O)c2nc(-c3cccs3)cs2)c1 (centres undefined)	?	.	4.5µM*	9%	i	.
CN1C(=O)C2(CCN(C(=O)C3(c4ccccc4)CC3)CC2)c2ccccc21	.	.	34%	.	.	.
CCCCN(CC)C(=O)c1cccc2c(C)c(C)[nH]c12	.	.	-13%	.	.	.
NC(=O)c1ccccc1NC(=O)c1ccc(-c2ccc(Br)cc2)o1	i	.	3%	1%	i	.
Cc1ccsc1-c1nc(-c2ccc3c(c2)OCCCO3)cs1	.	.	-32%	.	.	.
COc1ccccc1-n1cc(-c2ccc(C)cc2)[nH]c1=S	23µM*	?	?	9%	?	18µM*
CC(=O)N1c2ccccc2N(Cc2ccc(C)cc2C)C(=O)C1(C)C	?	18µM*	1%[57.4 µM]	7%	4.1µM*	12µM*
Cc1ccc(NC(=O)CN2C(=O)C3(SCC(=O)N3c3cccc(Cl)c3)c3ccccc32)cc1C (centres undefined)	10µM*	.	1%	-5%	i	.
Cc1nonc1NC(=O)CSc1nc2cc(Cl)ccc2c2c1CCCC2	i	8%	-21%	?	i	?
COC(=O)c1cc(OC)c(OC)cc1NC(=O)C(C)Sc1ccc(C)cc1 (centres undefined)	?	15%	-1%	7%[38.3 µM]	i	3.7µM*
C/C(CC(C)C)=N\NC(=O)c1ccc(Cl)cc1	.	.	30%	.	.	.
O=C(NCC(c1ccco1)N1CCN(c2ccc(F)cc2)CC1)C1CCCCC1 (centres undefined)	?	-7%	6%	-5%	i	2%
CC(C)COP(=O)(OCC(C)C)C(Nc1ccccc1)c1ccc2c(c1)OCO2 (centres undefined)	6.5µM*	?	4%	12%	?	?
Cc1nn2c(-c3cccc(NC(=O)CSc4nc5ccccc5o4)c3)nnc2c2ccccc12	?	-7%	22%	5%	i	10µM*
COc1ccc(C(=O)NCCNc2nc3c(C)cccc3cc2C#N)cc1	i	15%	?	6%	i	18µM*
SMILES	KB-V1 MDR tox	SW480 rerep	12-LOX inh	PINK1 expr mod	KB-3-1 tox	MCF10A rereplic
O=C(CN(CCc1ccccc1)S(=O)(=O)c1ccc(Br)cc1)NCc1ccc(Cl)cc1	i	.	4.5µM*	10%	i	.
CN(C)S(=O)(=O)N1CCN(CC(=O)Nc2ccc(Br)cc2)CC1	i	?	15%	0%	i	8%
COc1ccc(-n2c(NC(=O)c3ccco3)c(C#N)c3nc4ccccc4nc32)cc1	21µM*	18µM*	0%	-1%	?	8.2µM*
Cc1ccc(NC(=O)c2sc3nc(-c4cccs4)ccc3c2N)cc1F	.	.	2%	11%	.	.
Cc1ccc(-c2nn(-c3ccccc3)cc2/C=C(\C#N)c2cccc(C#N)c2)o1	i	?	.	?	i	?
CCOc1ccc(OCCC(=O)OCC(=O)Nc2c(C)cc(C)cc2Cl)cc1	.	.	-44%	.	.	.
Cc1ccccc1/C=N/n1c(-c2ccccn2)n[nH]c1=S	i	-3%	-9%	1%	i	-3%
Nc1nc(N2CCN(C(=O)c3ccco3)CC2)nc2ccc(Br)cc12	21µM*	-82%	.	-3%	?	?
CCSc1ccccc1C(=O)n1nnc2ccccc21	i	?	-5%	5%[38.3 µM]	?	16µM*
O=c1[nH]cnc2c1ccn2C1OC(CO)C(O)C1O (centres undefined)	16µM*	-1%	-8%	-1%	15µM*	2.1µM*
COc1ccccc1CNc1nc2ccccc2nc1NS(=O)(=O)c1ccc(C)c(C)c1	.	.	5%	.	.	.
COc1ccc(S(=O)(=O)c2cc3ccc(OC)cc3oc2=O)cc1	.	.	-13%	.	.	.
O=C(NNC(=O)C1CCN(S(=O)(=O)c2c(Cl)cccc2Cl)CC1)c1ccccc1O	18µM*	?	-20%	-1%	?	?
CCOCCCn1c(SCc2nc3ccccc3s2)nc2ccccc2c1=O	2.3µM*	?	-23%	6%	12µM*	?
CCN(CC)C(=O)c1sc(NC(=O)Cc2cccs2)c(C#N)c1C	?	16%	-2%	2%[38.3 µM]	i	1%
Cn1c(CCNC(=O)c2cccc(F)c2)nc2cc(NC(=O)C3CCCO3)ccc21 (centres undefined)	.	.	-2%	.	.	.
COc1ccc(CCNC(=O)COc2ccc(S(=O)(=O)NC3CCCCC3)cc2Cl)cc1OC	10µM*	15%	21%	4%	?	0%
O=[N+]([O-])c1ccc2nc(-c3ccc(Cl)cc3)[nH]c2c1	?	-697%	20µM*	?	?	?
Oc1ccc(Br)cc1CNc1cccc2cccnc12	i	?	24%	2%	i	?
CCN(CC)c1ccc(NC(=O)COc2ccccc2C#N)cc1S(=O)(=O)Nc1ccc(OC)cc1	3.7µM*	?	-15%	1%	i	?
CCOC(=O)c1c(C)c(C(=O)NCc2ccccn2)c(C)n1CC	16µM*	?	12%	-1%[38.3 µM]	i	18%
O=C(NCCN1C(=O)S/C(=C\c2ccc(Cl)c([N+](=O)[O-])c2)C1=O)C1=COCCO1	i	-644%	?	-1%	?	3.7µM*
N=c1c(C(=O)NCc2ccccc2)cc2c(=O)n3ccccc3nc2n1CCCN1CCOCC1	i	9.2µM*	0%	-1%	?	3.7µM*

Screens (PubChem)
